Targets with a hit are over-represented here; the source holds about 8,800 in all. About 0.5% of all pairs of compound and target were hits.
How the values were obtained:
Assay in all cases: log2 fold change, soluble protein after heating vs DMSO (PISA); higher = thermal stabilisation; K562 lysate, 10 uM; active = over 0.2 and 3.5 SD of the protein, either way, in both replicates (recomputed)
[1] = compound: C1=CC=C(C=C1)[C@H](COC2=CC3=C(C=C2)NC(=O)N3)NC(=O)C4=CC=CN(C4=O)CC5=CC(=C(C=C5)F)F
Method in brief: (§1)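 A 30 min treatment with 10 μM compound was applied to crude K562 extract at 1 mg/mL protein in PBS pH 7.4 with 1 mM MgCl2. Heating for 3 min spanned 48°C-58°C, after which aliquots were pooled, adjusted to 0.5% NP-40 at 4°C and spun at 21,000xg for 90 min. TMTpro 16plex LC-MS/MS of the supernatant, with channel sums equalised, gave values recorded as log-two fold change in thermal stability against solvent controls, from duplicates.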

[2] = compound: CC1=C(SC2=C1C(=N[C@H](C3=NN=C(N32)C)CC(=O)N)C4=CC=C(C=C4)Cl)C
Method in brief: as §1

[3] = compound: CC1=C2C(=CC=C1)N=C(N(C2=O)C3=CC=CC=C3C)CN4C=NC5=C(N=CN=C54)N
Method in brief: as §1

[4] = compound: Cc1sc2c(c1C)C(c1ccc(Cl)cc1)=N[C@@H](CC(=O)OC(C)(C)C)c1nnc(C)n1-2
Method in brief: as §1

[5] = compound: c1ccc([C@@H]2C[C@H]2NC2CCNCC2)cc1
Method in brief: as §1

Measured: log2 fold change

HADHA (UniProt P40939)
inactive: [1] 0.065 | [2] -0.006 | [3] 0.102 | [4] 0.117 | [5] -0.008

HMGN4 (UniProt O00479)
inactive: [1] -0.137 | [2] -0.395 | [3] -0.186 | [4] 0.297 | [5] 0.513

HAUS3 (UniProt Q68CZ6)
inactive: [1] -0.035 | [2] 0.023 | [3] 0.051 | [4] -0.032 | [5] 0.064

KBTBD2 (UniProt Q8IY47)
inactive: [1] 0.016 | [2] -0.005 | [3] 0.025 | [4] 0.012 | [5] -0.119

H2AFY (UniProt O75367)
inactive: [1] -0.035 | [2] 0.045 | [3] 0.026 | [5] -0.045
active: [4] 0.296

ITPKA (UniProt P23677)
inactive: [1] -0.022 | [2] 0.006 | [3] -0.017 | [4] -0.012 | [5] -0.013

GPX4 (UniProt P36969)
inactive: [1] 0.018 | [2] -0.01 | [3] 0.036 | [4] -0.03 | [5] 0.048

HAUS7 isoform 2 (UniProt Q99871)
inactive: [1] 0.163 | [2] 0.036 | [3] 0.019 | [4] 0.069 | [5] 0.032

HSD17B10 (UniProt Q99714)
inactive: [1] -0.006 | [2] 0.062 | [3] 0.03 | [4] 0.022 | [5] 0.003

GLYR1 (UniProt Q49A26)
inactive: [1] -0.179 | [2] 0.066 | [3] -0.128 | [4] 0.142 | [5] 0.043

GSK3A (UniProt P49840)
inactive: [1] -0.041 | [2] 0.03 | [3] -0.059 | [4] 0.036 | [5] -0.044

HDAC6 (UniProt Q9UBN7)
inactive: [1] 0.029 | [2] 0.036 | [3] -0.017 | [4] -0.007 | [5] 0.042

HMBOX1 isoform 5 (UniProt Q6NT76)
inactive: [1] 0.016 | [2] -0.008 | [3] 0.055 | [4] 0.027 | [5] -0.114

HACE1 (UniProt Q8IYU2)
inactive: [1] -0.03 | [2] 0.08 | [3] 0.07 | [4] -0.115 | [5] -0.377

IMMT (UniProt Q16891)
inactive: [1] -0.089 | [2] 0.016 | [3] 0.017 | [4] 0.022 | [5] 0.038

HECTD4 (UniProt J3KPF0)
inactive: [1] -0.013 | [2] 0.023 | [3] 0.068 | [4] -0.03 | [5] 0.043

GTF3C5 isoform 3 (UniProt Q9Y5Q8)
inactive: [1] -0.024 | [2] 0.001 | [3] 0.019 | [4] 0.056 | [5] 0.016

KARS1 (UniProt Q15046)
inactive: [1] 0.005 | [2] 0.019 | [3] 0.002 | [4] 0.045 | [5] 0.045

HNRNPUL2 (UniProt Q1KMD3)
UniProt Q1KMD3, sequence (Q1KMD3 whole entry, looked up): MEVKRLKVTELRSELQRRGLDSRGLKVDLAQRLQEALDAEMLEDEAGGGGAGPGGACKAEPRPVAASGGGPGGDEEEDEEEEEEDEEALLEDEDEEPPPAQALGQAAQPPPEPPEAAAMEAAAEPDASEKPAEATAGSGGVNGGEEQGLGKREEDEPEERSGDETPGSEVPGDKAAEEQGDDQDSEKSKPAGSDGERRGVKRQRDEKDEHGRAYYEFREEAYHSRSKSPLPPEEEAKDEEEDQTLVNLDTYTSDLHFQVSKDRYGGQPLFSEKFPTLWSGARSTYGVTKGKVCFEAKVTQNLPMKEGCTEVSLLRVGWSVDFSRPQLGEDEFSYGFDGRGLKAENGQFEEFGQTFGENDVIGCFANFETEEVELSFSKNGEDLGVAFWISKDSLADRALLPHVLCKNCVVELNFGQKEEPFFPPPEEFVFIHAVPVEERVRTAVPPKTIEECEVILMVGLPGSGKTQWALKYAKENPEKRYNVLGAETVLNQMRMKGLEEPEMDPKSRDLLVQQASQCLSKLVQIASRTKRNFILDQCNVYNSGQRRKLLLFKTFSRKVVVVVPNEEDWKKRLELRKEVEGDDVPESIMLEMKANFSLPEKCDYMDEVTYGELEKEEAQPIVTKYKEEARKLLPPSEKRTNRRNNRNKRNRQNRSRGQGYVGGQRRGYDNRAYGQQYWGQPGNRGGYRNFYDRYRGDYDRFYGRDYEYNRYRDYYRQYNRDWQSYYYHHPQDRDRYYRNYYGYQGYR
inactive: [1] 0.011 | [2] 0.016 | [3] 0.015 | [4] 0.007 | [5] 0.032

GSTZ1 (UniProt G3V4T6)
inactive: [1] 0.035 | [2] 0.002 | [3] -0.036 | [4] 0.062 | [5] -0.042

KDM6A (UniProt O15550)
UniProt O15550, sequence (O15550 whole entry, looked up): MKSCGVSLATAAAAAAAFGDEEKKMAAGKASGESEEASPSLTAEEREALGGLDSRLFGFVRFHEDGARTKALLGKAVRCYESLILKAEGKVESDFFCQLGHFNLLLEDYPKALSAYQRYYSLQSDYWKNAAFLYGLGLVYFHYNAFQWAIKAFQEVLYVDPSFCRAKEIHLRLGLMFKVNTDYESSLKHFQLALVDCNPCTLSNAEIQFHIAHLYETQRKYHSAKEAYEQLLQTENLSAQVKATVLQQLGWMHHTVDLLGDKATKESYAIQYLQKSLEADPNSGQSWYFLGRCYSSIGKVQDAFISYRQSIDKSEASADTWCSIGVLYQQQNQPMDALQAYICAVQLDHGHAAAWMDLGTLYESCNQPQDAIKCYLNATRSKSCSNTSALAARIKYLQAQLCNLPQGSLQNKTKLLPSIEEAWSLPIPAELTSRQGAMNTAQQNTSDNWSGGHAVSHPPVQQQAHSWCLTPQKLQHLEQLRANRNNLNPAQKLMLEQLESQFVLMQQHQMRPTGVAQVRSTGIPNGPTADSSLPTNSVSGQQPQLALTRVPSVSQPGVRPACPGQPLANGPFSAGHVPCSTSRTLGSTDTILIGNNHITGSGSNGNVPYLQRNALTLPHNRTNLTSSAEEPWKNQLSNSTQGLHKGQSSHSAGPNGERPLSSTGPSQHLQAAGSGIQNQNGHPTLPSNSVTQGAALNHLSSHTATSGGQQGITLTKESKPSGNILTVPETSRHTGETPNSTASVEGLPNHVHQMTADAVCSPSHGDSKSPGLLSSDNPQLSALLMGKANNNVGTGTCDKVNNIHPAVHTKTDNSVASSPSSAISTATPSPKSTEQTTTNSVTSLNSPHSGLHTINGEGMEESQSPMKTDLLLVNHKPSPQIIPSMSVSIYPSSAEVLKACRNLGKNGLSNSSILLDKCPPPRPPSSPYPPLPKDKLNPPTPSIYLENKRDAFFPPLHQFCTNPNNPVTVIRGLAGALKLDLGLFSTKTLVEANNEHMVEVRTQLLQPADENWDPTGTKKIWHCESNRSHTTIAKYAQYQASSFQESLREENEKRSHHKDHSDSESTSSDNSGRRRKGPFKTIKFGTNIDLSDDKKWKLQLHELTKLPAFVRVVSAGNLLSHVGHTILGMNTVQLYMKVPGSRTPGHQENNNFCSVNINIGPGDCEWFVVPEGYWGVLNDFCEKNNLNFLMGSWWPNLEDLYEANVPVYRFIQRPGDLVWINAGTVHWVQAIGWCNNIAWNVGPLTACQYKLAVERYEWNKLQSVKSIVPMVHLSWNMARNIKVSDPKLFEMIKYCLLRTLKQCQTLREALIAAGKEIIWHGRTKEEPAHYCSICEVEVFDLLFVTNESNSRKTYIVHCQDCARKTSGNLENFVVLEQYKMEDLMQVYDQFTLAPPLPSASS
inactive: [1] -0.024 | [2] -0.019 | [3] 0.049 | [4] -0.03 | [5] 0.008

IRAK4 (UniProt Q9NWZ3)
inactive: [1] -0.02 | [2] -0.014 | [3] 0.022 | [4] -0.08 | [5] -0.024

IARS (UniProt P41252)
inactive: [1] -0.027 | [2] 0.026 | [3] 0.025 | [4] 0.066 | [5] 0.047

HSD17B12 (UniProt Q53GQ0)
inactive: [1] -0.127 | [2] -0.006 | [3] 0.059 | [4] 0.031 | [5] -0.108

ISY1 isoform 1 (UniProt Q9ULR0)
inactive: [1] 0.016 | [2] 0 | [3] 0.001 | [4] -0.12 | [5] -0.004

HNRNPL (UniProt P14866)
UniProt P14866, sequence (P14866 whole entry, looked up): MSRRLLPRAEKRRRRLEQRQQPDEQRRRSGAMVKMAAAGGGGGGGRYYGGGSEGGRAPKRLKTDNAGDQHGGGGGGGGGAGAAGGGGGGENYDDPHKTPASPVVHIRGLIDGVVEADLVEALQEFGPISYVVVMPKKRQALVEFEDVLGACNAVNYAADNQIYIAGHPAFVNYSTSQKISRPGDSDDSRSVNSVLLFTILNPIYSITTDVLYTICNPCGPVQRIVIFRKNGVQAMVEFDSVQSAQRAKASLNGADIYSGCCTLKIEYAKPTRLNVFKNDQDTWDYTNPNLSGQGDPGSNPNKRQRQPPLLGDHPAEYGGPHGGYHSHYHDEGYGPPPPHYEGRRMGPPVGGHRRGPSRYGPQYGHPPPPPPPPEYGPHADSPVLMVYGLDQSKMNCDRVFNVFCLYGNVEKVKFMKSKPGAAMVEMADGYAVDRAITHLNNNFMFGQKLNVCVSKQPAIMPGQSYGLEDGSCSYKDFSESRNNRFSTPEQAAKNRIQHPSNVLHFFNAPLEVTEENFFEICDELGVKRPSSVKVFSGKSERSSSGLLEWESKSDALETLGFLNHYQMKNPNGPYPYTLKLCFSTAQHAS
inactive: [1] -0.01 | [2] -0.024 | [3] 0.04 | [4] 0.039 | [5] 0.071

HIST2H2AA3 (UniProt Q6FI13)
inactive: [1] 0.017 | [2] 0 | [3] -0.111 | [4] 0.268 | [5] 0.277

KBTBD4 isoform 2 (UniProt Q9NVX7)
inactive: [1] -0.014 | [2] -0.003 | [3] -0.106 | [4] -0.025 | [5] 0.016

GSK3B isoform 2 (UniProt P49841)
UniProt P49841, sequence (P49841 whole entry, looked up): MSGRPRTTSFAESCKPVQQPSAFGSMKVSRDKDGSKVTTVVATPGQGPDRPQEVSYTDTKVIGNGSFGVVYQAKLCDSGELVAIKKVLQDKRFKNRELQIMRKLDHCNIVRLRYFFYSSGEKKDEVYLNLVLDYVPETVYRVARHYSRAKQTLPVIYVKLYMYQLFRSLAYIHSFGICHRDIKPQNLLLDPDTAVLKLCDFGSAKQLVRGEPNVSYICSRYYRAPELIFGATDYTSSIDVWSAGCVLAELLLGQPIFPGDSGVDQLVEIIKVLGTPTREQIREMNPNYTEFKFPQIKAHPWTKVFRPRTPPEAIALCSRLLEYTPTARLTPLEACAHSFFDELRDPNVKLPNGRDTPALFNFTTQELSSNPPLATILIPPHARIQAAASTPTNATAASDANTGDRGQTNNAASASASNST
inactive: [1] 0.036 | [2] -0.003 | [3] -0.042 | [4] 0.029 | [5] -0.074

GSE1 (UniProt Q14687)
inactive: [1] -0.031 | [2] 0.005 | [3] -0.002 | [4] -0.015 | [5] 0.184

HDLBP, A0A024R4E5
inactive: [1] -0.024 | [2] -0.013 | [3] 0.017 | [4] -0.018 | [5] 0.008

GOLPH3 (UniProt Q9H4A6)
inactive: [1] -0.067 | [2] 0.018 | [3] 0.022 | [4] -0.089 | [5] 0.008

HSPA8 (UniProt E9PK54)
inactive: [1] 0.065 | [2] -0.031 | [3] -0.031 | [4] -0.046 | [5] -0.125

INTS3 (UniProt Q68E01)
inactive: [1] 0.017 | [2] 0.063 | [3] -0.043 | [4] -0.06 | [5] 0.074

HADHB (UniProt P55084)
inactive: [1] 0.053 | [2] 0.021 | [3] 0.105 | [4] 0.167 | [5] -0.048

GNE isoform 2 (UniProt Q9Y223)
inactive: [1] -0.072 | [2] 0.006 | [3] 0.023 | [4] 0.007 | [5] 0.06

GTF2I (UniProt P78347)
UniProt P78347, sequence (P78347 whole entry, looked up): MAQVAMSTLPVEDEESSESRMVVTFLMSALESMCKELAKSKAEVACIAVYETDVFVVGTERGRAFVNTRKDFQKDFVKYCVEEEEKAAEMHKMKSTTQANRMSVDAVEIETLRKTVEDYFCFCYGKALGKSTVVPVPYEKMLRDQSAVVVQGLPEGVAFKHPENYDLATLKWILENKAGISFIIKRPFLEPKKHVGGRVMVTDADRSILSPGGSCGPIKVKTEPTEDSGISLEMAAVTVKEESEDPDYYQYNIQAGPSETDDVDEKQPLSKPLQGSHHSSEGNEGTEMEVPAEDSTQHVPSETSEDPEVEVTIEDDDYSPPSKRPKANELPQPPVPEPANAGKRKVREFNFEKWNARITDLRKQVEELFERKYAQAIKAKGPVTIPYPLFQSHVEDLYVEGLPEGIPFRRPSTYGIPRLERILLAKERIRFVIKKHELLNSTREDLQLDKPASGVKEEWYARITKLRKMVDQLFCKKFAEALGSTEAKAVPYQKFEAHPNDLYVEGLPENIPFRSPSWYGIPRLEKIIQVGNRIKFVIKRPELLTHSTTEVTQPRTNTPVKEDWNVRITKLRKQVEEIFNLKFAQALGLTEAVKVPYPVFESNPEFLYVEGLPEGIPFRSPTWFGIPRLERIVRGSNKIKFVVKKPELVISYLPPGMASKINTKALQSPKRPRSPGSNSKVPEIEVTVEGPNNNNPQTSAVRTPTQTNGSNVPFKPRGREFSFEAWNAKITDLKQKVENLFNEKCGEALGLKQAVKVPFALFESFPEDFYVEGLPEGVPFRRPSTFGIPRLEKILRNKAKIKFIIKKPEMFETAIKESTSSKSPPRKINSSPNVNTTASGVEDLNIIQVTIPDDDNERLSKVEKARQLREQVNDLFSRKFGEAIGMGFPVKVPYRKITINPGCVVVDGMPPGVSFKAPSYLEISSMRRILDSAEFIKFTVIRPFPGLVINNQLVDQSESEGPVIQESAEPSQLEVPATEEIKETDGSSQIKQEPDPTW
inactive: [1] -0.026 | [2] 0 | [3] 0.009 | [4] 0.015 | [5] 0.061

HAUS4 (UniProt Q9H6D7)
inactive: [1] -0.009 | [2] -0.043 | [3] 0.019 | [4] 0.019 | [5] 0.02

HSPB1 (UniProt P04792)
UniProt P04792, sequence (P04792 whole entry, looked up): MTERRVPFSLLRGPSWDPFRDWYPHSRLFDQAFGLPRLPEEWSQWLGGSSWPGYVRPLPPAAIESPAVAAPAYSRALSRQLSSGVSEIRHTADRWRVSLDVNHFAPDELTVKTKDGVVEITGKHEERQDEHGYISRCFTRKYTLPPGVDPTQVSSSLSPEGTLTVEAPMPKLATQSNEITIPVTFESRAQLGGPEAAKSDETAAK
inactive: [1] -0.091 | [2] 0.002 | [3] 0.002 | [4] -0.017 | [5] 0.028

GMDS (UniProt O60547)
inactive: [1] -0.003 | [2] -0.014 | [3] 0.042 | [4] 0.033 | [5] 0.005

HSP90AA4P (UniProt Q58FG1)
UniProt Q58FG1, sequence (Q58FG1 whole entry, looked up): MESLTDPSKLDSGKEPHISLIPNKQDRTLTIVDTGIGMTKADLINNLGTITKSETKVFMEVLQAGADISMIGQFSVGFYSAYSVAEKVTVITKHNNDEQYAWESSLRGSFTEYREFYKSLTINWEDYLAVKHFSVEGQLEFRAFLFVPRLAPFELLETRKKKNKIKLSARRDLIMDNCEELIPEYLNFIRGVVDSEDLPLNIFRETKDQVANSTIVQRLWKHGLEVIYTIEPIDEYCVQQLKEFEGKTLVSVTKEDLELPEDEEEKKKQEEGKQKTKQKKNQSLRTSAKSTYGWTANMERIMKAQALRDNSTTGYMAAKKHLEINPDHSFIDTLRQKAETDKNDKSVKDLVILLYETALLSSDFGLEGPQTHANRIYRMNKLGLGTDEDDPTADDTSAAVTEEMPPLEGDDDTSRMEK
inactive: [1] 0.012 | [2] 0.1 | [3] -0.008 | [4] -0.101 | [5] -0.308

ITM2B (UniProt Q9Y287)
UniProt Q9Y287, sequence (Q9Y287 whole entry, looked up): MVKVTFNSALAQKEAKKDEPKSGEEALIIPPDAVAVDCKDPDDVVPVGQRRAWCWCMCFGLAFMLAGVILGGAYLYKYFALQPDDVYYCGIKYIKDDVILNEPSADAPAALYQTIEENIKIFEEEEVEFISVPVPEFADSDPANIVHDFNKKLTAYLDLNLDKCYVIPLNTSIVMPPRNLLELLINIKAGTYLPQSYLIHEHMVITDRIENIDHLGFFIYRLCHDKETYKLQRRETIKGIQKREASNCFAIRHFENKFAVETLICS
active: [3] 0.43
inactive: [1] -0.019 | [2] -0.032 | [4] 0.058 | [5] -0.027
